Hits are enriched below; roughly 1.3% of the tested compounds scored in any of these assays.
NCOA2 inhibitor = human SRC2 (NCOA2) inhibition | inhibition, % at 9 µM | HEK293 GAL4-SRC2 luciferase reporter, luminescence | actives 0.17% (n = 370,000) | Q15596;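 active = inhibition above the mean inhibition of all tested compounds plus 3 SD, set per campaign, cut at about 52% in these data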;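 also: 0% = DMSO treated cells and 100% = cells given Gossypol at 36 µM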
NCOA3 inh = inhibits human SRC3 coactivator; Q9Y6Q9; HEK293 GAL4-SRC3 luciferase reporter, luminescence; inhibition, % at 3.6 µM; actives 0.17% (n = 360,000); AID 588352;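 active = inhibition above a per-campaign cutoff, the mean of all compounds plus 3 SD, cut at about 60% in these data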;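 also: 0% = DMSO-treated cells and 100% = gossypol-treated cells at 36 µM; higher means less SRC3-driven luciferase light from the GAL4 reporter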
LRH-1 inv ag = suppresses constitutive activity of human LRH-1 | AID 602396 | HEK293T StAR-luciferase reporter, LRH-1 transfected, 24 h | O00482 | actives 0.13% (n = 360,000) | inhibition, % at 3.6 µM;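 active = inhibition above the mean inhibition of all tested compounds plus 3 SD, cut at about 73% in these data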;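 also: 0% = DMSO wells and 100% = reporter-only cells lacking LRH-1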
NCOA1 inh = inhibits human SRC1 coactivator; Q15788; actives 0.12% (n = 360,000); inhibition, % at 3.6 µM; HEK293 GAL4-SRC1 luciferase reporter, luminescence;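 active = inhibition above the campaign mean plus 3 SD, with each screening campaign given its own cutoff, cut at about 60% in these data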;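 also: 0% = DMSO treated cells and 100% = gossypol at 36 µM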
Gli-Sufu antag = Gli-Sufu pathway antagonism; Sufu-KO-LIGHT fibroblasts, Gli luciferase reporter luminescence; inhibition, % at 5 µM; actives 0.74% (n = 340,000);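 active = inhibition above about 55%, limit read from the data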;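 also: 0% = DMSO-treated cells and 100% = wells with medium but no cells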
COUP-TFII inh = inhibitors of human COUP-TFII (NR2F2); actives 0.7% (n = 370,000); inhibition, % at 8.6 µM; HEK293T NGFI-A luciferase reporter, luminescence;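 active = inhibition above a per-plate cutoff, mean inhibition of test wells between control levels plus 3 SD, cut at about 38% in these data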;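 also: cells cotransfected with COUP-TFII expression vector driving the NGFI-A reporter; 0% = median of COUP-TF2 test wells and 100% = reporter-only cells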
Target sequence (P24468 whole entry, looked up): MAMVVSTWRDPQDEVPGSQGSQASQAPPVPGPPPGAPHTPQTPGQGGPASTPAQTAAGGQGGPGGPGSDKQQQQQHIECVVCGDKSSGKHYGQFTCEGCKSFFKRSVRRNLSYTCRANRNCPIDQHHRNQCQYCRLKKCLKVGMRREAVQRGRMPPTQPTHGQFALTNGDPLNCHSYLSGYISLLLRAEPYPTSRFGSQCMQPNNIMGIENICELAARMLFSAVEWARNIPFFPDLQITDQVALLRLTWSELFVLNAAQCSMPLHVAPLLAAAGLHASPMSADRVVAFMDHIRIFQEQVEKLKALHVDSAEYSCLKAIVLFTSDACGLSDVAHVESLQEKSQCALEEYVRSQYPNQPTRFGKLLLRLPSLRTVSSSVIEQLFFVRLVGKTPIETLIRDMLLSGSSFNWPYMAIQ
Gal4-VP16 ctr = inhibits VP16 reporter, flagging COUP-TFII antagonist hits. shares compounds with COUP-TFII inh. HEK293 Gal4-VP16 luciferase reporter, luminescence. inhibition, % at 8.5 µM. actives 25% (n = 2,500). AID 687007; in the data active = inhibition above about 13%
NR2F2 inh conf = COUP-TFII (NR2F2) inhibition, confirmation assay | actives 45% (n = 2,500) | shares compounds with COUP-TFII inh | inhibition, % at 8.5 µM | HEK293 NGFI-A luciferase reporter, luminescence;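 active = mean inhibition over three repeats above a set limit taken from the earlier primary screen, cut at about 38% in these data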;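 also: 100% = cells given the luciferase reporter alone without the COUP-TF2 vector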
Active calls of the source: *; . = no result shown.

SMILES | NCOA2 inhibitor | NCOA3 inh | LRH-1 inv ag | NCOA1 inh | Gli-Sufu antag | COUP-TFII inh | Gal4-VP16 ctr | NR2F2 inh conf
O=C(NCCc1ccccc1)OCc1cn(Cc2ccc(F)cc2)nn1 | -14 | . | . | . | . | 7 | . | .
CC(C)Nc1ncnc2ccc(Br)cc12 | 46 | 62* | 47 | 66* | 44 | 53* | 19* | 45*
CC(NC(=O)c1cc(COc2ccccc2)on1)c1nccs1 (stereo unspecified) | -32 | -123 | -78 | -138 | -8 | -61 | . | .
CCN(CC)S(=O)(=O)c1cccc(NC(=O)Nc2cccc(C(F)(F)F)c2)c1 | 15 | 50 | 35 | 17 | 24 | 39* | -5 | 13
C=C(C(=O)c1ccccc1)C(NC(C)(C)C)c1ccccc1 (stereo unspecified) | 60* | 57 | 73* | 56 | 35 | 80* | 67* | 92*
Cc1c(C)n(Cc2ccccc2)c2ncnc(Cl)c12 | 38 | 29 | 25 | 18 | 6 | 45* | 10 | 42*
COc1cccc(C(=O)N[C@H](C(=O)N2CCC[C@H]2C(=O)NCCc2ccccc2Cl)c2ccccc2)c1 | -8 | . | . | . | . | -9 | . | .
CN(C)c1cccc(/C=C2\CC3(OC(=O)c4ccc(Cl)cc4)CCCN2C3)c1 (stereo unspecified) | -2 | . | . | . | . | 4 | . | .
O=C(NC1CCCCN(Cc2cccc(Cl)c2)C1=O)c1cccc(F)c1 (stereo unspecified) | -21 | . | . | . | . | 0 | . | .
COc1ccc(Cl)cc1NS(=O)(=O)c1cccc(C(=O)NC2CCN(Cc3ccccc3)CC2)c1 | 27 | 30 | 33 | -3 | 11 | 48* | 17* | 33
O=C1CCC[C@H]2Cc3nc4ccccc4cc3C[C@]23CCCN13 | . | . | . | . | . | -1 | . | .
CCc1ccc(/C=C2\SC(=S)N(CCCC(=O)NCCCN3CCOCC3)C2=O)cc1 | 89* | 45 | 36 | 49 | . | 84* | 68* | 59*
CC(C)(C)c1ccc(-n2ncc3c2CCCC3NC(=O)CN2CCCC2=O)cc1 (stereo unspecified) | 31 | 29 | 2 | 9 | 37 | 43* | 5 | 23
CC(=O)N1C[C@H]2CON(C)[C@H]2C[C@H]1c1cccc(-c2ccccc2C)c1 | -12 | -16 | -15 | -14 | -29 | 78* | -11 | -5
CN(c1ccc(C(=O)N2CCN(Cc3ccc4c(c3)OCO4)CC2)cc1)S(=O)(=O)c1ccccc1 | 36 | 26 | 37 | 28 | 7 | 48* | 9 | 35
C[C@H](O)[C@@H]1CN2CCc3c([nH]c4c(-c5ccccc5)cccc34)[C@@H]2C[C@@H]1N(C)CC1CCCCC1 | 5 | . | . | . | . | -27 | . | .
Cc1ccccc1C(=O)NC1CCCCN(Cc2cccc(C(F)(F)F)c2)C1=O (stereo unspecified) | 17 | . | . | . | . | 3 | . | .
COc1cccc(CNC(=O)c2cc3c(C)nc4ccccc4c3o2)c1 | 22 | -19 | 22 | 2 | 8 | 38* | 3 | 16
Cn1cc(CNC(=O)c2cc(COc3ccc4c(c3)CCCC4)on2)cn1 | -5 | 12 | -40 | -9 | 4 | 9 | . | .
Cc1cc(/C=C2/C(=O)NN(c3ccccc3)C2=O)c(C)n1-c1ccc(O)cc1 | 23 | 37 | 37 | 39 | -3 | 57* | -42 | 31
O=C(Nc1ccc(F)cc1)OC1CC2CC1[C@H]1CCCCN1C2 (stereo partly specified) | -1 | . | . | . | . | 3 | . | .
COc1cc(CC2COC(=O)C2(O)Cc2ccc(O)c(OC)c2)ccc1O (stereo unspecified) | 3 | 20 | 22 | 19 | 17 | 53* | -2 | 25
Cc1ccc(CNC(=O)CCS(=O)(=O)c2cc3c(cc2Br)CCN3C(=O)C2CC2)o1 | -12 | . | . | . | . | -10 | . | .
Cc1sc2nc(CSc3ccccc3)nc(NCCN(C)C)c2c1C | -32 | 12 | 4 | -3 | 10 | -5 | . | .
CCN(CC)S(=O)(=O)c1ccc(OC)c(NC(=O)CC2CCCC2)c1 | 7 | -39 | 8 | -11 | 8 | -6 | . | .

Assay outcomes (PubChem)
